Source: PubChem BioAssay (several laboratories)
tim10-1 inh = growth inhibitors of tim10-1 mutant yeast; actives 2.2% (n = 330,000); S. cerevisiae tim10-1 ts strain growth, BacTiter-Glo, 24 h; AID 463190; inhibition, % at 20 µM;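 active = inhibition of at least 40%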;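 note: mutant grown at 25 °C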
tim23-1 inh = growth inhibitors of tim23-1 mutant yeast; S. cerevisiae tim23-1 growth, BacTiter-Glo luminescence, 24 h; inhibition, % at 20 µM; actives 1.3% (n = 330,000); AID 463212;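 active = growth inhibition of the mutant yeast at or above 50%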;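 note: temperature-sensitive mutant grown at 25 °C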
NLRP3 yeast inh = NALP3 inhibition in yeast. Yeast reconstituted NLRP3/ASC/caspase-1, beta-gal luminescence, 24 h. inhibition, % at 10 µM. actives 0.39% (n = 330,000). AID 2825;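 active = inhibition of 50% or more; inactive = inhibition below 50%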
TIM10 inh = TIM10 yeast growth inhibition. inhibition, % at 10 µM. actives 1.4% (n = 330,000). S. cerevisiae TIM10 strain growth, BacTiter-Glo luminescence, 24 h;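 active = inhibition of 40% or more at the single tested concentration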;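 note: wild-type TIM10 isogenic control strain grown at permissive 25 °C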
PfHsp90 yeast 2 = growth inhibition of yeast expressing Plasmodium Hsp90; actives 0.32% (n = 310,000); inhibition, % at 9.4 µM; S. cerevisiae expressing PfHsp90, BacTiter-Glo ATP, 48 h; yeast lacking PDR1 and PDR3 efflux regulators;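 active = every replicate shows inhibition above about 80%, whatever the replicate mean, limit read from the data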
SKKanGAS inh = SKKanGAS growth inhibition; inhibition, % at 7.5 µM; actives 1.3% (n = 300,000); S. pyogenes SKKanGAS, kanamycin growth, BacTiter-Glo, 6 h;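 active = mean replicate score, as percent of positive control median, at least 50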;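 note: strain carries kanamycin resistance gene driven by streptokinase promoter and grows in 40 µg/ml kanamycin; loss of luminescence reflects streptokinase promoter inhibition or plain growth inhibition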
tim10-1 confirm = confirmation of tim10-1 mutant yeast growth inhibitors; S. cerevisiae tim10-1 ts strain growth, BacTiter-Glo, 24 h; inhibition, % at 20 µM; shares compounds with tim10-1 inh; actives 56% (n = 7,400);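 active = inhibition of yeast growth at or above a set limit in either of two repeat tests at 20 µM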;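 note: tim10-1 mutant grown at permissive 25 °C to find synthetic lethal compounds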
TIM10 conf = TIM10 yeast growth inhibition, confirmed; shares compounds with TIM10 inh; S. cerevisiae tim10 strain growth, BacTiter-Glo luminescence, 24 h; inhibition, % at 10 µM; actives 63% (n = 4,600); AID 463215;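 active = inhibition of yeast growth at or above a set limit in either of two replicates at 10 µM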; note: this counterscreen used the strain with wild-type TIM10
tim23-1 confirm = tim23-1 yeast growth inhibition, confirmed. AID 463218. inhibition, % at 20 µM. actives 83% (n = 4,400). S. cerevisiae tim23-1 growth, BacTiter-Glo luminescence, 24 h. shares compounds with tim23-1 inh;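 active = inhibition above about 39% in either of two replicate wells at 20 µM, limit read from the data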;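 note: temperature-sensitive tim23-1 mutant grown at 25 °C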
A number is an active result; - = inactive; ? = inconclusive; . = no result shown; + = active, no number. A selection: hits, their analogues and other compounds. The true share with any hit is near 4.6%.

SMILES	tim10-1 inh	tim23-1 inh	NLRP3 yeast inh	TIM10 inh	PfHsp90 yeast 2	SKKanGAS inh	TIM10 conf	others
Cc1ccc(Nc2ncccc2C(=O)NCc2cccs2)c(C)c1	48.9	-	-	50.6	.	-	39.0	tim10-1 confirm=33.2
Cc1ccccc1OCC(=O)N/N=C/c1cc2ccccc2nc1Cl	-	-	-	-	-	-	.
O=C(CN1CCN(c2ccccc2O)CC1)NNC(=O)c1ccc(Cl)cc1	-	-	-	-	-	-	.
COc1ccc(OC)c(NC(=O)C(C)N2c3cccc4cccc(c34)S2(=O)=O)c1 (stereo not given)	-	-	-	-	-	-	.
O=C(COc1ccc(Cl)cc1Cl)Nc1ccccn1	47	58	-	-	-	.	.	tim10-1 confirm=49;tim23-1 confirm=47
Cc1ccc(-c2cc(-c3ccccc3Cl)[nH]n2)c(O)c1	-	65	-	51	-	110	65	tim23-1 confirm=-
CCOC(=O)C1CCCN(C(=O)CCn2nnnc2CN2CCOCC2)C1 (stereo not given)	-	-	-	-	-	-	.
Clc1ncnc2scc(-c3ccc(Br)cc3)c12	-	50	-	-	-	-	.	tim10-1 confirm=-;tim23-1 confirm=52
COc1ccc(/C=N/NC(=O)C(=O)/C=C2\NC3(CCCC3)Cc3ccccc32)cc1	42	54	-	-	-	-	.	tim10-1 confirm=31;tim23-1 confirm=-
CCOn1c(=O)c(-c2cccs2)[n+]([O-])c2ccccc21	56.7	61.8	-	-	-	-	.	tim10-1 confirm=41.1;tim23-1 confirm=67.5
COc1cc2c(cc1OC)C(C1C(=O)CC(C)(C)CC1=O)N(C(=O)CCl)CC2 (stereo not given)	-	-	-	-	-	-	.
Cc1cc(N2CCCCC2)n2nc(C)c(-c3ccccc3)c2n1	43.1	50.1	-	-	-	-	.	tim10-1 confirm=33.4;tim23-1 confirm=47.0
Oc1c(Br)cc(Br)cc1C=Nc1ccc2[nH]ncc2c1	46.5	86.2	-	-	-	-	.	tim10-1 confirm=55.9;tim23-1 confirm=79.5
Nc1nc(SCC(=O)c2c(N)n(Cc3ccccc3)c(=O)[nH]c2=O)n[nH]1	-	-	-	-	-	-	.
COc1cccc(C(=O)Nc2ccccc2N2CCCC2)c1	-	-	-	-	-	-	.
Oc1c(Cl)cc(Cl)cc1CNn1cnnc1	-	-	-	-	.	-	.
COc1ccccc1OCCN1CSC(=S)N(C)C1	41.6	71.6	-	53.2	-	-	-	tim10-1 confirm=31.4;tim23-1 confirm=60.0
O=C1/C(=C/c2ccccn2)COc2ccccc21	54	76	-	64	-	-	75	tim10-1 confirm=68;tim23-1 confirm=72
CN(C)c1cccc(C(=O)OCC(=O)N(C)c2ccccc2)c1	48	52	-	-	-	-	.	tim10-1 confirm=48;tim23-1 confirm=50
CN(Cc1ccccc1)C(=O)c1cccc(NC(=O)C2CCCN(C(=O)OC(C)(C)C)C2)c1 (stereo not given)	-	-	-	-	-	.	.
COc1ccc(NS(=O)(=O)c2cccc(C(=O)NC3CCC(O)CC3)c2)cc1 (stereo not given)	-	-	-	-	-	-	.
CC1=NN(c2nc3ccccc3[nH]2)C(=O)/C1=C/N(C)C	59	59	-	-	81	.	.	tim10-1 confirm=+;tim23-1 confirm=59
CC1C/C(=C/c2ccccn2)C(=O)/C(=C/c2ccccn2)C1 (stereo not given)	67	65	-	67	-	-	71	tim10-1 confirm=66;tim23-1 confirm=82
CC(=O)c1ccccc1C(=O)N1CCCC(N2CCN(Cc3ccc4c(c3)OCO4)CC2)C1 (stereo not given)	-	-	-	-	-	-	.
Nc1[nH]n(-c2ccccc2)c(=O)c1N=Nc1ccc2ncsc2c1	-	-	-	-	-	-	.
SMILES	tim10-1 inh	tim23-1 inh	NLRP3 yeast inh	TIM10 inh	PfHsp90 yeast 2	SKKanGAS inh	TIM10 conf	others
Cc1ccc(NC(=O)CS(=O)CC(=O)Nc2ccccc2-c2ccc(C)o2)cc1 (stereo not given)	45	50	-	-	-	-	.	tim10-1 confirm=28;tim23-1 confirm=47
O=C(N/N=C/c1ccc(O)cc1)c1[nH]c2ccc(Br)cc2c1-c1ccccc1	-	-	-	-	-	?	.
COc1ccccc1/C=C/C=N/NC(=O)c1cccs1	-	-	-	-	-	-	.
Cc1ccc(/C([O-])=C(/C(=S)NCc2ccc3c(c2)OCO3)[n+]2ccc(N(C)C)cc2)c(C)c1	-	-	-	-	-	-	.
CN(C)c1ccc(NC2=C(Cl)C(=O)c3ccccc3C2=O)cc1	61.9	-	-	68.1	-	.	60.0	tim10-1 confirm=63.2
COC(=O)c1ccccc1NC(=O)CSc1nnnn1C1CCCCC1	-	-	-	-	-	-	.
CCCCOc1ccc(C(=O)NCC2(c3ccccc3)CCOCC2)cc1	-	-	-	-	.	-	.
O=C(Nc1ccc(N2CCN(c3ncccc3C(F)(F)F)CC2)nc1)c1cccs1	-	67	-	45	-	-	53	tim23-1 confirm=82
Cc1nc(C(=O)NC(C)C)nn1-c1cc(Cl)cc(Cl)c1	-	-	-	-	-	-	.
CC1CN(C(=O)CCC(=O)NCCCN2C(C)CCCC2C)c2ccccc2O1 (stereo not given)	-	-	-	-	-	-	.
Cc1cc2nc(-c3ccc(SCc4ccccn4)nc3)[nH]c2cc1C	-	-	-	-	-	-	.
COc1ccc2ccccc2c1/C=N/NC(=S)NCCN1CCOCC1	-	-	-	-	-	-	.
COC(=O)c1cc(NC(=O)c2cc(-c3ccccc3Cl)oc2C(F)(F)F)ccc1N1CCOCC1	-	-	-	-	-	-	.
CN(C1CCCCC1)S(=O)(=O)c1cc2c(cc1Cl)NC(=O)CO2	47	51	-	-	-	-	.	tim10-1 confirm=-;tim23-1 confirm=-
COc1ccc(N=C2O/C(=C/c3sc(=S)n(CC4CCCO4)c3O)N=C2C#N)cc1 (stereo not given)	-	-	-	-	.	-	.
COc1ccc(C2=NO[C@@](CC(=O)O)(C(=O)Nc3ccc4c(c3)OCCO4)C2)cc1	-	-	-	-	-	-	.
Oc1c(Br)cc(Br)cc1C=Nc1cccnc1	56.9	79.4	-	67.0	100.8	-	48.0	tim10-1 confirm=41.7;tim23-1 confirm=89.8
CCc1c(O)nc(SCc2ccccc2)n(C(C)CC)c1=O (stereo not given)	41	52	-	-	-	-	.	tim10-1 confirm=45;tim23-1 confirm=48
Cc1ccc(S(=O)(=O)NC(CCC(N)=O)C(=O)NCc2ccc3c(c2)OCO3)c(C)c1 (stereo not given)	-	-	-	-	-	.	.
O=C(NC(=S)Nc1ccc(Br)c(Cl)c1)C1CC1	43	62	-	-	-	-	.	tim10-1 confirm=-;tim23-1 confirm=54
O=C(Nc1ccc(-c2cn3ccsc3n2)cc1)C1CCCC1	-	57	-	59	-	-	50	tim23-1 confirm=69
COc1ccccc1-c1ccc(NC2CCCCC2)nn1	42.8	51.9	-	-	-	-	.	tim10-1 confirm=38.5;tim23-1 confirm=41.5
CCCC(=O)NC(=S)Nc1cccc(NC(=O)c2ccccc2)c1	-	-	-	-	-	-	.
